Compound activity as filed in PubChem BioAssay.
PRMT1 inh = PRMT1 methyltransferase inhibitors, primary screen, biochemical, fluorescence polarization. Protein arginine N-methyltransferase 1 (Homo sapiens), Q99873. recombinant PRMT1, activity-based probe fluorescence polarization. inhibition, % at 2.79 µM. 370,000 compounds, 1.3% hits. AID 652257, 2013;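 active = inhibition above about 21% made by adding two undisclosed values, limit read from the data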
MBD2 DNA inh = inhibitors of MBD2 binding to methylated DNA, primary screen, biochemical, TR-FRET, DNA-binding domain, human; Methyl-CpG-binding domain protein 2 (Homo sapiens), Q9UBB5; MBD2 binding to methylated oligonucleotide; inhibition, % at 4.4 µM; 370,000 compounds, 0.31% hits; in the data active = inhibition above about 13%
Target sequence (Q9UBB5 whole entry, looked up, the tested form may be a part): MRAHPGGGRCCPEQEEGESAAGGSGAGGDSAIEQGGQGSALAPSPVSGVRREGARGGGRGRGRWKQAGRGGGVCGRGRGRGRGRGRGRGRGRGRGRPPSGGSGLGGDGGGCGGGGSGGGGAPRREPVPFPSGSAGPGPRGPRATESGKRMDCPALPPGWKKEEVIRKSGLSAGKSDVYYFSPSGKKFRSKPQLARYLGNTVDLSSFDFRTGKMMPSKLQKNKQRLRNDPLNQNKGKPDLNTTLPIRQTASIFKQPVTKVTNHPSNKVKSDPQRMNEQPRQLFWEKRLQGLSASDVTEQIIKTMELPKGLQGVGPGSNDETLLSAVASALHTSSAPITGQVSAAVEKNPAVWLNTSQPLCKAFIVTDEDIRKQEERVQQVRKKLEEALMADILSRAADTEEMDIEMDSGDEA
UHRF1 MBD2 ctr = UHRF1 methylated DNA binding inhibitors, primary screen, counter-screen for MBD2 inhibitor project, biochemical, TR-FRET, human UHRF1, single concentration; UHRF1 binding to methylated oligo; E3 ubiquitin-protein ligase UHRF1 (Homo sapiens), Q96T88; 370,000 compounds, 0.75% hits; inhibition, % at 4.4 µM; in the data active = inhibition above about 21%;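 note: UHRF1 SRA domain binding a hemimethylated CpG hairpin DNA probe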
LEDGF integ inh = blockers of LEDGF/p75-dependent integrase strand transfer – biochemical, TR-FRET, high throughput, primary screen. HIV-1 integrase (with human LEDGF/p75). TR-FRET IN-LEDGF/p75 DNA integration, Eu/Cy5. inhibition, % at 3.7 µM. 370,000 compounds, 0.64% hits;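 active = inhibition above the screen-wide mean plus 3 SD, cut at about 13% in these data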;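 note: signal is the Cy5 over europium emission ratio at 671 and 618 nm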
Numbers stand for hits; . = inactive. A selection: hits, their analogues and other compounds. The true share with any hit is near 2.5%.

SMILES | PRMT1 inh | MBD2 DNA inh | UHRF1 MBD2 ctr | LEDGF integ inh
O=c1cc(C(F)(F)F)c2cc3c4c(c2o1)CCCN4CCC3 | 101 | . | . | .
COc1ccc2c(c1OC)C(=O)OC2C1c2cc3c(cc2CCN1C)OCO3 (stereo not drawn) | . | . | . | .
COc1ccc(-c2nc3ccc(Br)cn3c2CC(=O)N2CCCC2)cc1OC | . | . | 23 | .
COC1=CC23CCCN2CCc2cc4c(cc2C3C1O)OCO4 (stereo not drawn) | . | . | 43 | .
CCOC(=O)CSCCOc1ccc(C=C2C(=O)NC(=O)NC2=O)cc1OC | . | . | . | .
COc1ccc(CCn2c(O)c(/C=N/N3CCOCC3)c(=O)[nH]c2=O)cc1OC | . | . | 42 | .
O=C(COc1ccccc1)N1CCN(C/C=C/c2ccccc2)CC1 | . | . | . | .
COc1ccc(OC)c(N2C(=O)NC(=O)/C(=C\c3ccc([N+](=O)[O-])s3)C2=O)c1 | 28 | . | . | .
CCOC(=O)COc1ccc(/C=C2\C(=O)NC(=S)N(c3ccc(OC)cc3)C2=O)cc1OC | 23 | . | . | .
CN1C(=O)N(C)C(=O)C2(Sc3ccccc3C2=O)C1=O | 27 | . | . | 29
COCCCn1c(N)c(C(=O)Nc2ccccc2)c2nc3ccccc3nc21 | . | . | . | .
CC1CCCCN1CC(=O)c1ccc2cc[nH]c2c1 (stereo not drawn) | . | . | . | .
CN1CCc2cc(O)cc3c2[C@H]1Cc1ccc(O)c(O)c1-3 | 79 | . | . | .
O=C(O)CNC1c2ccccc2CSc2ccccc21 (stereo not drawn) | 21 | . | . | .
CCN(CC)P(=O)(NC(=O)C(Cl)(Cl)Cl)N(CC)CC.[Cl-].[Cl-].[Cl-].[Nd+3] | . | . | . | .
CC(=O)O/C(=C1\CC2C3CC=C4CC(OC(C)=O)CCC4(C)C3CCC2(C)C1=O)C(F)(F)F (stereo not drawn) | . | . | . | .
CCCCC(=O)N/N=C/c1c(O)n(-c2cccc3ccccc23)c(=O)[nH]c1=O | . | . | . | .
COc1ccc(CN2C(=O)NC(=O)/C(=C/c3ccoc3)C2=O)cc1 | . | . | 21 | .
Cc1cc2c(C(C)C)c(O)c(O)c(C=O)c2c(O)c1-c1c(C)cc2c(C(C)C)c(O)c(O)c(C=O)c2c1O | 25 | . | . | 66
O=C1NC(=O)N(c2ccccc2)C(=O)/C1=C\C=C\c1ccccc1 | . | . | . | .
O=C(c1cc(Cl)cc(Cl)c1)N1Cc2ccccc2-n2nncc2C1 | . | . | . | .
COC(=O)C1=C(c2ccc(S(C)(=O)=O)cc2)C[C@@H]2CC[C@H]1N2C(=O)NC1CCCCC1 | . | . | . | .
C=CCn1c(O)c(C(CC)=Nc2ccc(N(C)C)cc2)c(=O)[nH]c1=O | 33 | . | . | .
O=C1NC(=O)N(Cc2ccccc2)C(=O)/C1=C\c1ccco1 | . | . | . | .
O=C1NC(=O)N(Cc2ccco2)C(=O)/C1=C/c1cccn1CCOc1ccccc1Cl | 22 | . | 50 | 57
SMILES | PRMT1 inh | MBD2 DNA inh | UHRF1 MBD2 ctr | LEDGF integ inh
O=C1C=C(N2CC2)c2ccccc2C1=O | . | . | . | 39
CN1C(=O)NC(=O)/C(=C/c2ccc([N+](=O)[O-])o2)C1=O | 24 | . | 65 | 37
FC(F)(F)C1=NC(C(F)(F)F)=NP(N2CCOCC2)(N2CCOCC2)=N1 | . | . | . | .
CCN(CC)C(=O)c1ccc2c(c1)C1C=CCC1C(C(=O)O)N2 (stereo not drawn) | 49 | . | . | 39
CC(=O)N1Cc2cnnn2-c2ccccc2C1(C)C#N (stereo not drawn) | . | . | . | .
Cn1c(O)c(C=Nc2cccc(C(F)(F)F)c2)c(=O)n(C)c1=O | 22 | . | . | .
Cc1ccc(OP(=O)(NCc2ccccc2)Oc2ccc(C)cc2)cc1 | . | . | 23 | .
C=CCn1c(O)c(C=Nc2ccc(F)cc2)c(=O)[nH]c1=O | . | . | . | .
CCC1(c2ccccc2)C(=O)N(C)C(=O)N(C)C1=O | . | . | . | .
CCCN1CCc2cc(O)cc3c2[C@H]1Cc1ccc(O)c(O)c1-3 | 77 | . | . | .
O=C(O)c1cccc2c1NC(c1cccc([N+](=O)[O-])c1)C1CC(Sc3ccccc3[N+](=O)[O-])C(Cl)C21 (stereo not drawn) | 23 | . | . | .
O=C(c1ccc(Cl)cc1)C1CCCN(Cc2ccc3c(c2)OCCO3)C1 (stereo not drawn) | . | . | . | .
N#CC1c2ccccc2-n2nncc2CN1Cc1cc(Cl)cc(Cl)c1 (stereo not drawn) | . | . | . | .
